The full list was thinned out, with hits kept by preference.
HTT cytoprotect – Huntington cell model cytoprotection by ATP luminescence; Potency, µM (series often up to 56.4 µM), without a hit: cytoprotection (ATP increase), usual class: activators; AID 1471; 230,000 compounds, 0.14% hits; PC12 HTT-Q103 induced, cytoprotection, ATP luminescence, 40 h; further: % of control where 0% means no effect; nearly all actives have a fitted effect of over 45% in size
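Quantitative HTS on tebufenozide-induced (100 nM) PC12 cells expressing HTTQ103 exon 1–GFP; compounds tested as a concentration series; survival measured via cellular ATP.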
PINK1 modulator – PINK1 expression modulation. PINK1 immunofluorescence, high-content cytometry, 24 h. 410,000 compounds, 0.2% hits. Potency, µM (titrated, usually from 76.6 µM), for inactives: at the top dose activation (PINK1 increase), hits mostly activators; active means well fitted activation curve with a large enough effect; inconclusive means small, poorly fitted or top-dose-only effect; cell line not stated here; further: % of control where 0% means no effect; nearly all actives have a fitted effect of over 65% in size
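Cells are seeded, rested 12 hours, then given compound at five concentrations or DMSO for 24 hours. After fixation, blocking and antibody staining, PINK1 amount and mitochondrial localization are scored; CCCP serves as control.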
HttQ103 aggreg – reduces HttQ103-GFP aggregates in PC12 cells. PC12 HttQ103-GFP aggregates, Acumen cytometry, 40 h. Potency, µM (series often up to 46.1 µM), for inactives: top-dose activity change, negative = inhibition, most hits filed as inhibitors. 220,000 compounds, 1.1% hits. AID 1688; further: on the % scale 0 is the no-effect control and ±100 the full control effect; nearly all actives have a fitted effect of over 60% in size
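Compounds (qHTS titration) were added to PC12 cells expressing an ecdysone-driven HTT exon 1 Q103–GFP fusion after induction with 100 nM tebufenozide. Aggregate formation was measured as GFP objects in cell lysates.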
Epigenetic derep – derepresses silenced GFP reporter in murine cells | murine LDR cells, GFP reporter derepression, 30 h | Potency, µM (titrated, usually from 53.9 µM), without a hit: at the top dose GFP activation, usual class: activators | 280,000 compounds, 0.2% hits | AID 1865; further: % of control where 0% means no effect; nearly all actives have a fitted effect of over 60% in size
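In this reporter-derepression format, murine cells bearing a silenced integrated CMV-GFP locus incubate with test compound (30 h, 37 C), then are washed and imaged; fluorescent objects of 20–120 um count as induced cells.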
Numbers without * were called inactive; ? = inconclusive; / = not tested or not shown; [ ] = remark or other dose. Unless noted, the call rests on the fitted dose curve; in most records, active means well fitted curve in the direction sought with a large enough effect; inconclusive means small, poorly fitted or top-dose-only effect, or another doubt; inactive means no such curve, though single readings can be large; an effect the other way counts as inactive or inconclusive. Potency means the concentration at half of the fitted maximal effect.

SMILES | HTT cytoprotect | PINK1 modulator | HttQ103 aggreg | Epigenetic derep
COc1ccc(NC(=O)c2sc3nc(C)cc(C)c3c2N)cc1 | / | 6% | / | /
Cc1ccc(C(C(=O)NC2CCCCC2)N(Cc2ccccc2)C(=O)Cc2c[nH]c3ccccc23)o1 (centres undefined) | 17%[10 µM] | 10% | 20µM* | -1%
CN1CCN(c2nc(-c3ccncc3)nc3ccccc23)CC1 | -33% | -2% | -24% | 0%
O=c1[nH]c(CN2CCN(c3ccccc3Cl)CC2)nc2ccsc12 | -5%[10 µM] | -1% | -10% | -1%
CN1/C(=C/c2cccc[n+]2CCO)Sc2ccccc21 | / | 0% | / | /
CC1CC(C)CN(S(=O)(=O)c2ccc(NC(=O)CCNC(=O)c3ccc([N+](=O)[O-])cc3)cc2)C1 (centres undefined) | / | 9% | / | /
COc1ccc(S(=O)(=O)CCC(=O)Nc2cc(C)ccc2OC)cc1 | -185% | -1% | 17% | -2%
Cc1ccc(-c2cc(C(=O)N3CCOCC3)c3cc(C)ccc3n2)cc1 | / | 2% | / | /
CCCn1nc2cc(C(=O)NCC34CC5CC(CC(C5)C3)C4)ccc2c1OCC | -29% | 9% | 32µM* | -1%
Cc1cc(C(=O)NNC(=S)Nc2cccc(C(F)(F)F)c2)nn1C | / | 2% | / | /
O=C(Nc1cc(Cl)ccc1O)c1snnc1-c1ccccc1 | -67% | 11µM* | 16µM* | 1%
COc1ccc(C(=O)N2c3cc4c(cc3C(C)=CC2(C)C)OCO4)cc1 | -14% | 6% | 11µM* | -2%
CCCCN(C)S(=O)(=O)c1ccc(C(=O)Nc2nnc(CSC)o2)cc1 | -66% | 1% | 8.9µM* | -1%
C#CCN1C(=O)S/C(=C\c2ccc(-c3ccc(C(=O)O)cc3C)o2)C1=O | / | -1% | / | /
CCCCc1nnc(SCC(=O)Nc2nccs2)n1C | / | 0% | / | /
O=C(C1CCC(CNS(=O)(=O)c2cccc3nsnc23)CC1)N1CC=C(c2ccccc2)CC1 (centres undefined) | -36% | 0% | 8.9µM* | -2%
O=C(NC1CC1)c1cc2c(s1)-c1ccccc1OC2 | -29% | 4% | 6.3µM* | -1%
COc1ccc(C(NC(C)=O)c2ccc3cccnc3c2O)c(OC)c1 (centres undefined) | -107% | 0% | 4µM* | ?
CCOC(=O)/C(=N/Nc1ccccc1)c1csc(Nc2ccccc2)n1 | -20% | 11µM* | 1% | -5%
Cc1ccc(NC(=S)NNc2ncc(C(F)(F)F)cc2Cl)cc1 | 12%[10 µM] | 32µM* | -20% | 1%
N#C/C(=C\c1ccccc1)C(=O)Nc1cc(S(=O)(=O)N2CCOCC2)ccc1N1CCCC1 | 0.71µM* | 8% | ? | -1%
COC(=O)c1c(N)c(C#N)c2n1CCCCC2 | -10% | 8.9µM* | -4% | 0%
CCC(C)NC(=O)C1(C)CCC(=O)N1CCc1ccc(OC)c(OC)c1 (centres undefined) | 3% | -3%[38.3 µM] | -13% | -1%
CS(=O)(=O)NNC(=O)CN1C(=O)C2C3C=CC(C3)C2C1=O (centres undefined) | -15% | 4% | 0.032µM* | -3%
Cn1c(O)c(N=NC(=O)c2ccccc2O)c2ccccc21 | -27%[10 µM] | 2% | 11%[9.22 µM] | 2%
SMILES | HTT cytoprotect | PINK1 modulator | HttQ103 aggreg | Epigenetic derep
CN1/C(=C\C(=O)COc2ccc3c(c2)OCO3)C(C)(C)c2ccccc21 | -19% | 0% | 22µM* | -2%
C/C(=N\N=C(N)N)c1cccc(Cl)c1 | -183% | 1% | 5µM* | 1%
CCN1/C(=C/c2ccc3cc(C)ccc3[n+]2CC)Sc2cc(C)c(C)cc21 | -64%[10 µM] | ? | / | 25µM*
CC(C)C(=O)NC(c1ccc(N(C)C)cc1)c1ccc2cccnc2c1O (centres undefined) | / | 0% | / | /
Cc1ccc(-c2csc(N3CCC(C(N)=O)CC3)n2)cc1 | / | -1% | / | /
Cc1cc(N2C(=O)C(O)=C(C(=O)c3cc4ccccc4o3)C2c2ccc(OC(C)C)cc2)no1 (centres undefined) | / | 28µM* | / | /
O=c1c2ccc([N+](=O)[O-])c3cccc(c32)c2nc3ccccc3n12 | 4% | / | 5% | 5%
Cc1ccc2nc(-c3cccc(SC4CCCCC4)c3)c(NCc3ccccc3)n2c1 | / | 25µM* | / | /
COc1ccc(NC(=O)CCC(=O)N/N=C/c2ccncc2)cc1 | 14%[10 µM] | 1% | 13%[9.22 µM] | 0%
COc1cccc(-c2c(C(=O)N/N=C(\C)c3ccc(Cl)s3)nnn2-c2nonc2N)c1 | / | 8% | / | /
CCN1C(=O)CSC1=Nc1ccc(Cl)c(Cl)c1 | / | 0% | / | /
Cc1cc(C)c2c(N)c3cccc(C)c3nc2n1 | / | -3% | 13µM* | 12%
CC(=O)Nc1ccc(S(=O)(=O)NC(C(=O)O)C(C)O)cc1 (centres undefined) | 25%[10 µM] | 0% | -13%[9.22 µM] | 0%
Cc1cccc(C)c1NC(=O)C(C)c1ccc(-c2ccccc2)c(F)c1 (centres undefined) | -29% | 2% | 18µM* | -1%
N#C/C(=C/c1ccc(O)cc1)c1nc(-c2ccc(-c3ccccc3)cc2)cs1 | / | 18% | / | 11µM*
O=C(OCC(=O)N1CCc2ccccc21)c1cncc(Br)c1 | 2.2µM* | -1% | ? | 0%
O=S(=O)(c1ccc(F)cc1)N1CCCC(c2nc(-c3ccc(F)cc3)no2)C1 (centres undefined) | / | 0% | / | /
Cc1ccc(C(=O)N2CCNC(=O)C2CC(=O)Nc2ccccc2)cc1 (centres undefined) | / | 1% | / | /
CC(=O)c1ccc(NC(=O)CSc2nccn2C2CCCC2)cc1 | / | 1% | / | -1%
COc1ccc(NC(=S)Nc2ccc(OC)cc2OC)c(OC)c1 | 4%[10 µM] | 0% | 0% | -1%
O=C1C2C3C=CC(C3)C2C(=O)N1/N=C/c1cc(Br)cc([N+](=O)[O-])c1O (centres undefined) | -4%[10 µM] | ? | 13µM* | 0%
COc1ccc(COc2ccccc2C(N)=O)cc1F | / | 3% | 16µM* | -1%
Cc1ccc(S(=O)(=O)Nc2ccc(NC(=O)Nc3cccc(C(F)(F)F)c3)cc2)cc1 | 1%[10 µM] | -2% | ? | 2%
O=C1NCN(c2ccccc2)C12CCN(CCCC(c1ccc(F)cc1)c1ccc(F)cc1)CC2 | ? | 1% | 14µM* | ?
CC1CCCN(c2nc(-c3cccnc3)nc3scc(-c4ccccc4)c23)C1 (centres undefined) | 12%[10 µM] | 28µM* | 22% | 0%
O=C(Nc1cc(=O)[nH]c2ncnn12)c1ccc(Cl)cc1Cl | -15% | 0% | 19% | -1%
CCOC(=O)C1CCCN(C(=O)C2CCN(C(=O)Nc3ccccc3)CC2)C1 (centres undefined) | / | 2% | / | /
c1ccc(C2OC3c4cccc5cccc(c45)C3N2c2ccccc2)cc1 (centres undefined) | 25%[10 µM] | 9% | 11µM* | -1%
CCOCCn1c(N2CCN(c3ccccc3)CC2)nc2c1c(=O)n(C)c(=O)n2C | 2% | 1% | -12% | 2%
COC(=O)[C@@]1(Cc2ccc(F)cc2)[C@@H]2C(=CC(=O)[C@H]2CC(=O)C(=O)N(C)C)CN1C(=O)c1ccccc1 | 4µM* | / | / | 2%
